The structures appear in SMILES notation. About 4,600 (6%) of roughly 77,000 compounds were called active. Inconclusive results (about 1%) are left out. Many of the other results were omitted from the sample, so actives are more common in it than they were. Unmarked numbers belong to inactive results.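 Rule for the calls: active = mean inhibition above about 93%, with at least 55% of replicates each passing it (limit read from the data, passing the limit was not always enough); inconclusive = only one of those two conditions holds; inactive = neither condition holds.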

The assay is described as follows: growth inhibition of T. cruzi in host fibroblasts – cell-based, beta-gal Tulahuen parasites, NIH3T3 host, luminescence, primary screen (AID 624255). Particulars: T. cruzi beta-gal in NIH3T3, GalScreen luminescence, 90 h; at 8.34 µM; active compounds read high.
On to `C[C@@H]1CN([C@@H](C)CO)C(=O)c2cc(NC(=O)C3CCCCC3)ccc2O[C@@H](C)CCCCO[C@@H]1CN(C)Cc1ccc(C(=O)O)cc1`, for which the inhibition is 15.2%. The value for `CC(C)C#Cc1ccc2c(c1)O[C@@H](CN(C)Cc1ccncc1)[C@@H](C)CN([C@@H](C)CO)S2(=O)=O` was 122% (active). Consider `COc1ccc(S(=O)(=O)Nc2ccc3c(c2)C(=O)N([C@H](C)CO)C[C@@H](C)[C@H](CN(C)S(=O)(=O)c2ccc(Cl)cc2)OCCCC[C@@H](C)O3)cc1`, for which the inhibition is 87%.

On to `COc1ccc(S(=O)(=O)N2CCCCN3[C@H](CO)[C@H](c4ccc(C5=CCCCC5)cc4)[C@@H]3C2)cc1`, for which the inhibition is 88.5%.

As to `C[C@@H]1CN([C@@H](C)CO)C(=O)c2cc(NC(=O)Nc3cccc4ccccc34)ccc2O[C@@H]1CN(C)Cc1ccc(-c2ccccc2)cc1`, the inhibition is 84.4%.

Regarding `CN1C(=O)c2cc(NC(=O)c3cnccn3)ccc2OC[C@@H]2O[C@@H](CC(=O)N[C@H]3CCN(Cc4ccccc4)C3)CC[C@H]21`, the inhibition was 109% (active). Take `CN1C(=O)c2cc(NC(=O)c3ccno3)ccc2OC[C@H]2O[C@@H](CC(=O)NCC(F)(F)F)CC[C@@H]21`: the inhibition was -16.1%. With `COc1ccc(NC(=O)Nc2ccc3c(c2)C(=O)N([C@H](C)CO)C[C@@H](C)[C@H](CN(C)C(=O)Nc2ccc(C(F)(F)F)cc2)OCCCC[C@@H](C)O3)cc1` the figure was 121%; with `COCC(=O)N1C[C@H](C)[C@@H](OC)CN(C)C(=O)c2cc(NC(=O)c3ccc(OC)cc3)ccc2OC[C@H]1C`, 5.7%.

Turning to `CNC(=O)C[C@H]1CC[C@H]2[C@@H](COc3ccc(NC(=O)c4cccc(OC)c4)cc3C(=O)N2C)O1`, the inhibition was 3.49%. With `O=C(C[C@H]1C[C@H]2c3cc(NC(=O)c4ccc5c(c4)OCO5)ccc3O[C@H]2[C@@H](CO)O1)NCc1cccc(F)c1` the figure was 38.1%; with `N#C[C@H]1[C@@H](c2ccc(C#CC3CCCC3)cc2)[C@H](CO)N1C(=O)Nc1ccc(F)cc1`, 92.8%; with `O=C(N[C@H]1C=C[C@@H](CC(=O)N2CCN(c3ccccc3)CC2)O[C@@H]1CO)c1ccncc1`, -7%. With `O=C(Nc1ccccc1)N1C[C@H]2[C@@H](c3ccccc31)[C@@H](CO)N2Cc1cocn1` the figure was 65%. With `C[C@@H](O)C#Cc1ccc([C@@H]2[C@H](CO)N3CCCCN(S(=O)(=O)c4ccccc4)C[C@@H]23)cc1` the figure was 107% (active); with `CC(C)NC(=O)Nc1ccc2c(c1)C(=O)N([C@@H](C)CO)C[C@H](C)[C@H](CN(C)S(=O)(=O)c1ccc(Cl)cc1)OCCCC[C@H](C)O2`, 106% (active).

As for `O=C(Cc1ccncc1)Nc1ccc2c(c1)[C@@H]1C[C@H](CC(=O)N3CCCCC3)O[C@H](CO)[C@@H]1O2`, the inhibition was 14.2%. With `C[C@@H]1CN([C@H](C)CO)C(=O)c2cc(NC(=O)Nc3ccc4c(c3)OCO4)ccc2O[C@@H](C)CCCCO[C@@H]1CN(C)Cc1ccc2c(c1)OCO2` the figure was 81.6%; with `C[C@@H]1CN([C@H](C)CO)C(=O)c2cc(C#CC3CCCC3)cnc2O[C@H]1CN(C)C(=O)C1CC1`, 32.3%; with `Cc1ccc(-c2ccc3c(c2)O[C@H](CN(C)C)[C@@H](C)CN([C@H](C)CO)S3(=O)=O)cc1`, 107% (active). With `CCC(=O)Nc1ccc2c(c1)OC[C@H](C)N(Cc1ccccc1OC)C[C@@H](C)[C@@H](OC)CN(C)C2=O`, the inhibition was 32.5%. With `COCC(=O)Nc1ccc2c(c1)C(=O)N(C)C[C@@H](OC)[C@H](C)CN(C(=O)CC1CC1)[C@H](C)CO2` the figure was 34.9%.

For the compound `CN(C)C(=O)c1ccc(-c2ccc([C@@H]3[C@H](CO)N4CCCCN(S(C)(=O)=O)C[C@@H]34)cc2)cc1`, the inhibition is 103% (active). With `CCN(C[C@@H]1[C@@H](c2ccccc2)[C@H](CO)N1C(C)=O)C(=O)NC(C)C` the figure was 7.85%; with `CCNC(=O)Nc1ccc2c(c1)C(=O)N(C)[C@@H]1CC[C@@H](CC(=O)NCCOC)O[C@@H]1CO2`, 4.1%. As for `COc1cccc(CNC(=O)C[C@H]2CC[C@@H](NC(C)=O)[C@@H](CO)O2)c1`, the inhibition is -45.2%. In the case of `Cc1ccc(S(=O)(=O)N(C)C[C@H]2OCCCC[C@H](C)Oc3ccc(NC(=O)Cc4ccccc4)cc3C(=O)N([C@@H](C)CO)C[C@@H]2C)cc1`, the inhibition is 110% (active). The value for `COc1ccc(S(=O)(=O)N(C)C[C@@H]2Oc3c(NC(=O)NC(C)C)cccc3C(=O)N([C@@H](C)CO)C[C@@H]2C)cc1` was 11.6%. As to `C[C@H]1CN([C@@H](C)CO)S(=O)(=O)c2ccc(-c3cncnc3)cc2O[C@H]1CN(C)Cc1ccncc1`, the inhibition is 25.1%.

For the compound `C[C@H]1CCCCO[C@H](CN(C)CC2CCCCC2)[C@@H](C)CN([C@@H](C)CO)C(=O)c2cc(NS(=O)(=O)c3ccc(Cl)cc3)ccc2O1`, the inhibition was 88%.

Take `O=C(C[C@H]1CC[C@H]2[C@@H](COC[C@H](O)CN2C(=O)c2ccccn2)O1)N1CCN(c2ccccc2)CC1`: the inhibition is -3.75%. With `CN1c2ccc(-c3ccccc3)cc2[C@@H]2[C@@H](CCN2C(=O)c2ccccc2F)[C@@H]1CO` the figure was 83.7%; with `COc1ccc(S(=O)(=O)Nc2ccc3c(c2)C(=O)N(C)C[C@@H](OC)[C@H](C)CN(C(=O)NC(C)C)[C@H](C)CO3)cc1`, -70.7%; with `COCC#Cc1ccc([C@@H]2[C@H](CO)N3CCCCN(C(=O)CN(C)C)C[C@@H]23)cc1`, 107% (active).

In the case of `N#C[C@@H]1[C@@H](c2ccccc2)[C@@H](CO)N1C(=O)Cc1ccccc1`, the inhibition is 105% (active).

`CCCNC(=O)C[C@H]1CC[C@H]2[C@@H](COC[C@H](O)CN2C(=O)Nc2c(C)noc2C)O1`: the inhibition was -19.4%. As to `C[C@@H]1CCCCO[C@@H](CN(C)C(=O)Nc2ccc(F)cc2)[C@H](C)CN([C@H](C)CO)C(=O)c2cc(NC(=O)Nc3cccc4ccccc34)ccc2O1`, the inhibition is 108% (active). Consider `Cc1noc(C)c1S(=O)(=O)Nc1ccc2c(c1)C(=O)N([C@@H](C)CO)C[C@@H](C)[C@H](CN(C)C(=O)Nc1cccc3ccccc13)OCCCC[C@H](C)O2`, for which the inhibition was 72.3%. With `C[C@@H]1CN([C@H](C)CO)C(=O)c2cc(NC(=O)CCCN(C)C)ccc2O[C@@H](C)CCCCO[C@@H]1CN(C)Cc1ccncc1` the figure was 14.7%; with `O=C([C@@H]1[C@@H](CO)[C@@H]2Cn3c(ccc(-c4ccccc4)c3=O)[C@H]1N2CCC(F)(F)F)N1CCCCC1`, 1.28%; with `OC[C@H]1[C@@H](c2ccc(C#CC3(O)CCCC3)cc2)[C@H]2CN(Cc3cncnc3)CCCCN21`, 60.8%. With `C[C@H](CO)N1C[C@H](C)[C@H](CN(C)CC2CC2)OCCCC[C@H](C)Oc2ccc(NC(=O)c3ccncc3)cc2C1=O` the figure was 29.6%; with `Cc1ccc(S(=O)(=O)N2C[C@@H](O)COC[C@@H]3O[C@H](CC(=O)NCc4ccc(Cl)c(Cl)c4)CC[C@H]32)cc1`, 97.5% (active). With `C[C@@H]1CN([C@H](C)CO)C(=O)c2cc(-c3ccc(C#N)cc3)cnc2O[C@@H]1CN(C)C(=O)Nc1ccccc1` the figure was 33.2%; with `CCCC#Cc1cnc2c(c1)C(=O)N([C@H](C)CO)C[C@H](C)[C@@H](CN(C)S(=O)(=O)c1ccccc1)O2`, 75.2%; with `O=C(Cc1ccncc1)NCC[C@@H]1CC[C@H](NC(=O)Nc2ccc(Cl)cc2)[C@@H](CO)O1`, 37%. For `O=C(C[C@@H]1C[C@H]2c3cc(NC(=O)C4CCOCC4)ccc3O[C@H]2[C@H](CO)O1)NCc1ccc2c(c1)OCO2`, the inhibition was 40.2%. As for `C[C@H](O)C#Cc1ccc2c(c1)O[C@@H](CN(C)CC1CCCC1)[C@H](C)CN([C@@H](C)CO)S2(=O)=O`, the inhibition was 13.4%. With `CC(C)C#Cc1ccc2c(c1)O[C@@H](CN(C)CC1CCOCC1)[C@H](C)CN([C@H](C)CO)S2(=O)=O` the figure was 91.2%. With `COCC(=O)N1C[C@@H](C)[C@H](OC)CN(C)C(=O)c2cc(NC(=O)c3cc(C)on3)ccc2OC[C@@H]1C` the figure was 60.6%; with `O=C(CC1CC1)N1[C@H](CO)[C@@H]2c3ccccc3N(S(=O)(=O)c3ccc(F)cc3)C[C@@H]21`, 18.3%. With `C[C@H](O)C#Cc1ccc2c(c1)O[C@H](CN(C)C(=O)C1CC1)[C@@H](C)CN([C@H](C)CO)S2(=O)=O` the figure was 13.9%. As to `O=C(C1CCOCC1)N1C[C@H]2[C@@H](c3ccccc31)[C@@H](CO)N2Cc1ccccc1F`, the inhibition is -22.5%. With `O=C(C1CCC1)N1CCCCN2[C@H](CO)[C@H](c3ccc(-c4cccc(F)c4)cc3)[C@H]2C1` the figure was 94.1%; with `CN1C(=O)c2cc(NC(=O)c3cnccn3)ccc2OC[C@@H]2O[C@H](CC(=O)O)CC[C@@H]21`, 8.56%.

For the compound `C[C@@H]1CCCCO[C@@H](CN(C)CC2CC2)[C@@H](C)CN([C@H](C)CO)C(=O)c2cc(NC(=O)Nc3cccc4ccccc34)ccc2O1`, the inhibition is 86.5%.

As to `CN1C(=O)c2cc(NC(=O)c3cnccn3)ccc2OC[C@@H]2O[C@H](CC(=O)NC3CCC3)CC[C@@H]21`, the inhibition was 7.25%. The value for `CCCNC(=O)C[C@@H]1CC[C@@H]2[C@H](COC[C@H](O)CN2C(=O)c2cc(Cl)cc(Cl)c2)O1` was 3.7%. As for `Cc1ccc(S(=O)(=O)N(C)C[C@@H]2OCc3ccccc3-c3c(n(C)c4ccccc34)C(=O)N([C@@H](C)CO)C[C@@H]2C)cc1`, the inhibition was 60.7%.

Take `N#C[C@@H]1[C@H](c2ccc(C#Cc3cccc(F)c3)cc2)[C@@H](CO)N1C(=O)C1CCCC1`: the inhibition was 97.3% (active).

Broadly, the inhibition is the change of the read-out against control, counted positive when it falls.

The values above are taken from PubChem BioAssay AID624255 (Broad Institute, 2012).
